Assay outcomes as filed in PubChem.
Only some compounds are listed: those with a hit (about 12% of all), similar ones and a draw of the others.
Pf growth 96h: Primary qHTS for delayed death inhibitors of the malarial parasite plastid, 96 hour incubation. P. falciparum luciferase reporter growth, 96 h. Potency, µM (titrated, usually from 28.7 µM), most hits filed as inhibitors. 6.9% of 320,000 active. AID 504834, 2011
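P. falciparum expressing integrated firefly luciferase, in erythrocytes at 2% hematocrit, 0.05% parasitemia, incubated with compounds 96 h at 37 C, 5% CO2. Growth inhibition read as loss of luminescence; two-generation exposure targets delayed-death apicoplast inhibitors.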
AmpC detergent: qHTS Inhibitors of AmpC Beta-Lactamase (assay with detergent). P00811. AmpC hydrolysis of nitrocefin, absorbance 480 nm, 0.01% Triton. Potency, µM (series often up to 114 µM), usual class: inhibitors. 0.041% of 370,000 active; further: nearly all actives have a fitted effect of over 25% in size
Target sequence (P00811 whole entry, looked up): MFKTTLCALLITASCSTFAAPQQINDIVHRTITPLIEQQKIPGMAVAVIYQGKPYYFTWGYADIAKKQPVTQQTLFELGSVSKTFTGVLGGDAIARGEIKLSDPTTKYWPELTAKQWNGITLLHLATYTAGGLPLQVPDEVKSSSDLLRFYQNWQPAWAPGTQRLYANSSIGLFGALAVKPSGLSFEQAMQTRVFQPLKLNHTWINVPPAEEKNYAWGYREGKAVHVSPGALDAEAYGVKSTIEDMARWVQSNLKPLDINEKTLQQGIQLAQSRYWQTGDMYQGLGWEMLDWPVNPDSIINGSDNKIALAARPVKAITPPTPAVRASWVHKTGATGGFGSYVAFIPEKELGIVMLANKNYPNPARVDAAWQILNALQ
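20 mM phosphate pH 7.0 + 0.01% (detergent screen) or 0.0001% Triton X-100; 5.3 nM AmpC reagent; cpd preinc 15 min RT; nitrocefin (800 uM stock) to start; A480 q20 s × 4 min; Activity was normalised to no-enzyme and no-compound control wells.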
SARS PLP yeast: qHTS of Yeast-based Assay for SARS-CoV PLP; S. cerevisiae expressing SARS-CoV PLpro, growth rescue; Potency, µM (highest dose often 32.9 µM), actives largely listed as activators; 0.19% of 330,000 active; AID 485353, 2010; calls by dose curve; further: nearly all actives have a fitted effect of over 55% in size
Pf growth 48h: Primary qHTS for delayed death inhibitors of the malarial parasite plastid, 48 hour incubation; AID 504832, 2011; 5.9% of 310,000 active; P. falciparum luciferase growth in erythrocytes, 48 h; Potency, µM (titrated, usually from 28.7 µM), actives largely listed as inhibitors
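Here the parasites carry a stable luciferase gene and grow inside erythrocytes in Albumax-based RPMI medium with compound for one erythrocytic cycle. Activity is scored as loss of luminescent signal.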
Sm TGR inh: qHTS Assay for the Inhibitors of Schistosoma Mansoni Peroxiredoxins | purified TGR, DTNB reduction, TNB absorbance 405 nm | 3% of 360,000 active | Schistosoma mansoni thioredoxin glutathione reductase (TGR), Q962Y6 | Potency, µM (titrated, usually from 114 µM), actives largely listed as inhibitors; further: nearly all actives have a fitted effect of over 60% in size
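First, TGR (20 nM dispensed) and NADPH were mixed with compound. Second, a 15 min room-temperature incubation followed. Third, further NADPH and then DTNB were added to start the reaction. Finally, TNB absorbance was monitored kinetically.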
AmpC inh no detg: qHTS Inhibitors of AmpC Beta-Lactamase (assay without detergent); AmpC nitrocefin hydrolysis, absorbance 480 nm, 0.0001% Triton; Potency, µM (doses to about 57.1 µM), usual class: inhibitors; 0.52% of 330,000 active; further: nearly all actives have a fitted effect of over 20% in size
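20 mM phosphate pH 7.0 + 0.01% (detergent screen) or 0.0001% Triton X-100; 5.3 nM AmpC reagent; cpd preinc 15 min RT; nitrocefin (800 uM stock) to start; A480 q20 s × 4 min; Activity was normalised to no-enzyme and no-compound control wells.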
Hits are given with their value; - = inactive; ? = inconclusive; . = not tested or not shown; [ ] = dose if it differs, or a comment. Unless noted, the call rests on the fitted dose curve; in most records, active means well fitted curve in the direction sought with a large enough effect; inconclusive means small, poorly fitted or top-dose-only effect, or another doubt; inactive means no such curve, though single readings can be large; an effect the other way counts as inactive or inconclusive.

SMILES | Pf growth 96h | AmpC detergent | SARS PLP yeast | Pf growth 48h | Sm TGR inh | AmpC inh no detg
CCS(=O)(=O)C1=NSC2=NC(=O)/C(=C\c3ccc(OC(=O)c4ccco4)c(OC)c3)C(=N)N21 | - | - | - | - | - | -
CCOc1ccc(Oc2ccc(C(F)(F)F)cc2NC(=O)C2=COCCO2)cc1 | ? | - | - | 14.7µM | - | -
CS(=O)(=O)c1ccc(Cl)c(C(=O)O)c1 | 3.7µM | - | - | - | - | -
O=[N+]([O-])c1cccc(S(=O)(=O)/N=C(/Nc2ccccc2)c2ccccc2)c1 | . | . | - | . | . | -
CCN1CCc2nc(NC(=O)Cc3ccc4c(c3)OCCO4)sc2C1 | - | - | - | ? | ? | -
CC(C)Oc1ccc(S(=O)(=O)N2CCCCC2)cc1NC(=O)C1=COCCO1 | 8.28µM | - | - | ? | - | -
COc1ccccc1-c1nc(C#N)c(NCCCn2ccnc2)o1 | - | - | - | - | - | -
Oc1ccc(CNC2CCCCC2)cc1 | . | - | - | 11.7µM | - | -
CC1=C(C(=O)OC2CCCCCC2)C(c2ccc(Cl)cc2Cl)CC(=O)N1 (centres undefined) | . | - | . | . | - | .
COc1ccccc1Nc1sc(C(=O)c2ccc3c(c2)OCO3)c(N)c1S(=O)(=O)c1ccccc1 | . | - | . | . | - | .
Cc1csc(NC(=O)NCC2CCCC(CNC(=O)Nc3nc(C)cs3)C2)n1 (centres undefined) | ? | - | - | 12µM | - | -
CS(=O)(=O)N(Cc1ccco1)CC(O)Cn1cc(C=O)c2ccccc21 (centres undefined) | ? | ? | 10µM | . | - | -
CCc1ccc(C2N3CC4(C)CN2CC(c2ccccc2)(C3)C4=O)cc1 (centres undefined) | . | - | . | . | - | .
Cc1cccc(NC(=O)CSCC(=O)Nc2cc(S(=O)(=O)N3CCOCC3)ccc2OC(C)C)c1 | ? | - | - | ? | - | -
O=c1cc(CO)oc(C(Nc2ccccn2)c2ccc(C(F)(F)F)cc2)c1O (centres undefined) | - | - | - | ? | 40µM | -
O=C(O)c1ccccc1NSc1ccccc1[N+](=O)[O-] | ? | - | - | - | - | -
Cc1cc(C)c(NC(=O)CN2C(=O)c3cccnc3Oc3ccc(C)cc32)c(C)c1 | . | - | . | . | - | .
O=C(NCc1ccco1)c1ccc2nc3sc4c(c3c(=O)n2c1)CCCC4 | 1.9µM | - | - | - | 11µM | -
CCN1CCc2nc(NC(=O)c3ccc(S(=O)(=O)N(C)C)cc3)sc2C1 | - | ? | - | - | - | -
CC(=O)NCCC(=O)NCc1ccc(F)cc1 | - | - | - | . | - | -
COc1cccc(CNC(=O)CN2C(=O)N(c3ccc(C)cc3C)S(=O)(=O)c3ccccc32)c1OC | . | - | . | . | - | .
COc1ccc(C2C(C#N)=C(SCC(=O)Nc3ccc(C)cc3)NC3=C2C(=O)CC(C)(C)C3)cc1 (centres undefined) | ? | - | - | 13µM | - | -
O=C(Nc1ccncc1)C1CCN(S(=O)(=O)c2ccc(Cl)c(C(F)(F)F)c2)CC1 | 12µM | - | - | ? | - | -
C=CCN(c1cccc(C(F)(F)F)c1)S(=O)(=O)c1cccc(C(=O)OCC(=O)NCCC)c1 | 13µM | - | - | ? | - | -
O=C(Nc1ccccc1)c1cccc(S(=O)(=O)Nc2cccc(F)c2)c1 | . | - | . | . | - | .
SMILES | Pf growth 96h | AmpC detergent | SARS PLP yeast | Pf growth 48h | Sm TGR inh | AmpC inh no detg
CCOC(=O)CSc1nnc([C@H](Cc2ccccc2)NC(=O)OC(C)(C)C)o1 | ? | - | - | ? | - | -
Cc1cccc(CCNC(=O)c2cc(=O)[nH]c3ccc(Br)cc23)c1 | 10µM | - | - | - | - | -
CCOC(=O)/C=C1/N(C)c2ccccc2C1(C)C | - | - | - | - | - | -
CCCCCCCn1c(=N)n(CC(O)c2ccco2)c2ccccc21 (centres undefined) | ? | - | - | 4.1µM | - | -
CCN1C(=O)CS/C1=N\S(=O)(=O)c1ccc(Cl)cc1 | - | - | - | -[5.75 µM] | - | -
CC(=O)N1Cc2ccccc2CC1C(=O)NCc1ccccc1F (centres undefined) | - | - | - | - | - | -
O=C(CCc1nnc(-c2ccccc2)o1)NCc1c(F)cccc1F | 13µM | - | - | - | - | -
CC(C)=CCC/C(C)=C/CNC(=O)C[C@H]1C[C@H](C(=O)N(C(C)C)C(C)C)[C@@]2(C)c3[nH]c4cc(CCC(=O)N(C)C)ccc4c3CCN2C1=O | . | . | - | . | . | -
COc1ccccc1C/C(N)=N/OC(=O)COc1ccc(C)cc1 | 2.1µM | - | - | - | - | -
Cn1c(C(=O)N2CCC(C(=O)NCCc3ccccc3)CC2)cc2sccc21 | . | - | . | . | - | .
O=C(O)CCc1nc(-c2ccccc2)c(-c2ccccc2)o1 | - | - | - | - | - | -
Cc1csc(NC(=O)C(C)Oc2ccc(Cl)cc2C)n1 (centres undefined) | ? | - | - | 13.1µM | - | -
C[N+]1(C)CCC(=C(c2ccccc2)c2ccccc2)CC1 | 5.9µM | ? | - | 4.1µM | - | -
C/C(=C\C(=O)OCCCCCCCCC(=O)O)C[C@@H]1OC[C@H](C[C@@H]2O[C@H]2[C@@H](C)[C@H](C)O)[C@@H](O)[C@H]1O | 0.03µM | . | . | 0.19µM | . | .
Cc1ccc(NC(CC(=O)c2ccccc2)C(=O)O)cc1Cl (centres undefined) | - | - | - | - | 0.79µM | -
CCc1ccccc1S(=O)(=O)Cc1ccc(C(=O)NCC2CCCO2)o1 (centres undefined) | - | - | - | - | 40µM | -
Cc1ccsc1C(=O)N(Cc1nnc(-c2ccccc2Cl)o1)C1CC1 | ? | - | - | ? | - | -
COc1cccc(-n2c(/C=C/c3ccc(O)c(O)c3)nc3ccccc3c2=O)c1 | 9.28µM | - | - | ? | - | 17.8µM
COc1cccc(C(=O)N2CCC(n3nccc3NC(=O)CCOc3ccccc3)CC2)c1 | ? | - | ? | - | - | -
Cc1ccc(-n2ncc(C(=O)NCC3CCN(C4CCCC4)C3)c2C2CCN(C(=O)OC(C)(C)C)CC2)cc1C (centres undefined) | 2.33µM | - | - | 13.1µM | ? | -
Cc1cc(N2C(=O)C3CCCN3C2c2sccc2C)no1 (centres undefined) | - | - | - | - | - | -
Cn1ccnc1Sc1cc(NCCCO)c([N+](=O)[O-])c2nonc12 | - | - | - | ? | 0.708µM | -
CCCCN1C(=O)/C(=C2/Sc3ccc(OC)cc3N2CC)SC1=S | 9.3µM | - | - | - | - | -
Cc1cc(C(=O)Nc2cccnc2)cs1 | - | - | - | - | - | -
Cc1ccc2c(c1)Oc1ccc(NC(=O)CCCl)cc1C(=O)N2 | 0.29µM | ? | - | ? | - | 20µM
O=C1CCCC(=O)N1c1ccc(O)cc1 | 12µM | - | - | - | - | -
CC(C)c1ccc(OCC(=O)NC(C)c2ccccc2)cc1 (centres undefined) | 13µM | - | - | - | - | -
